Assay results taken from the supplement of paper PMC11219838.

Tested on: Caenorhabditis elegans L1 (N2)
Test: survival and reproduction score of C. elegans L1 (0: 0-10 living worms, 1: 11-20, 2: 21-50, 3: >50, 4: overgrown) (score 0-4); higher = more worms, less nematicidal, active = 1 or less; extreme values may be limits of the assay
Conditions: 60 µM; 6 days; temperature: 20 °C
How it was run: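 Compound was pinned to a final 60 µM (0.6% v/v DMSO) into 96-well wells, each holding about 20 synchronized C. elegans N2 L1s and E. coli HB101 in liquid NGM. After 6 days of shaking at 200 rpm and 20 °C in sealed plates, the worms in each well were examined. The ordinal readout of survival and reproduction, based on living worms per well, was assessed under a dissection microscope. On this scale 0 meant 0–10 worms and 4 meant overgrown, starved wells, and two biological replicates were averaged.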

Structure (SMILES)	survival and reproduction score
CC(C)Oc1ccc(-c2nc(-c3cccnc3)no2)cc1	0 (active)
Cc1ccc(-c2noc(COc3cccc(C)c3)n2)cc1	4 (inactive)
CCN(Cc1ccccc1)C(=O)c1ccccc1-c1nc(-c2cccc(C)c2)no1	4 (inactive)
COc1nc(-c2ccc(Cl)cc2)ccc1-c1noc(C)n1	4 (inactive)
COc1cccc(-c2noc(COc3ccc(Cl)cc3)n2)c1	4 (inactive)
Cc1cc(OCc2nc(-c3ccncc3)no2)c(C)cc1Br	4 (inactive)
Cc1ccc(-c2noc(-c3ccc4c(c3)OCCO4)n2)cc1	4 (inactive)
COc1ccc(-c2noc(COc3ccc(F)cc3)n2)cc1	4 (inactive)
Cc1ccc(-c2noc(COc3ccc(C)cc3C)n2)cc1	4 (inactive)
CCSc1nnc(-c2ccc(Cl)cc2Cl)o1	0 (active)
Cc1ccc(OCc2nc(-c3ccc4c(c3)OCO4)no2)cc1C	4 (inactive)
COc1nc(-c2ccc(C)cc2)ccc1-c1noc(-c2ccc(F)cc2)n1	4 (inactive)
O=S(=O)(CCC(F)=C(F)F)c1ncc(Cl)s1 [fluensulfone]	4 (inactive)
Clc1ccc(SCc2nc(-c3cccnc3)no2)cc1	2.5 (inactive)
Cc1ccc(OCc2nc(-c3ccccc3Cl)no2)cc1C	2 (inactive)
CCOc1cc(-c2nc(-c3cccnc3)no2)cc(OCC)c1OCC	4 (inactive)
Brc1ccc(-c2nnc(-c3cccs3)o2)o1	0 (active)
COc1ccc(-c2nnc(SCc3csc(N)n3)o2)cc1	4 (inactive)
COc1cccc(-c2noc(COc3cc(C)ccc3C)n2)c1	4 (inactive)
c1ccc(CSc2nnc(-c3cccnc3)o2)cc1	4 (inactive)
